High-throughput results deposited in PubChem BioAssay by several laboratories.
Only some compounds are listed: those with a hit (about 2.2% of all), similar ones and a draw of the others.
Exocytosis inh – blocks lytic granule exocytosis; TALL-104 LAMP-1 surface exposure, flow cytometry; cells stimulated with thapsigargin and PMA; inhibition, % at 10 µM; 0.66% of 360,000 active;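 active = inhibition above about 55%, limit read from the data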
GASC-1 inh – blocks human GASC-1 demethylase activity | Q9H3R0 | GST-JMJD2C(1-420) H3K9me3 demethylation, DELFIA europium | inhibition, % at 2.35 µM | 0.069% of 330,000 active;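 active = more than half of a compound's replicate wells show inhibition beyond 50%, single wells judged on their own value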;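 note: signal counts dimethyl H3K9 product captured on neutravidin plate; 0% = median of DMSO wells and 100% = 0.3 times that DMSO median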
V-ATPase pH – yeast V-ATPase proton transport regulation by pHLuorin | S. cerevisiae, pHLuorin cytosolic pH fluorescence | response, % at 10 µM | 0.37% of 350,000 active | AID 504577; in the data active = response mostly above about 7.3%, no sharp cut-off; inactive = mostly below about 5.4%; note: actives read high
MEX-5 binding – C. elegans MEX-5 TCR-2 RNA binding activity | Q9XUB2 | MEX-5/FITC-TCR2 RNA binding, fluorescence polarization; hits give low values | activity score (negative = inhibition of binding), % at 10 µM | 0.38% of 300,000 active | AID 1832;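 active = inhibition past about -25% in most replicates, and total fluorescence under double the plate's negative control median, limit read from the data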;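 note: 0% = DMSO and -100% = 5 µM competing unlabeled TCR2 RNA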
Target sequence (Q9XUB2 whole entry, looked up): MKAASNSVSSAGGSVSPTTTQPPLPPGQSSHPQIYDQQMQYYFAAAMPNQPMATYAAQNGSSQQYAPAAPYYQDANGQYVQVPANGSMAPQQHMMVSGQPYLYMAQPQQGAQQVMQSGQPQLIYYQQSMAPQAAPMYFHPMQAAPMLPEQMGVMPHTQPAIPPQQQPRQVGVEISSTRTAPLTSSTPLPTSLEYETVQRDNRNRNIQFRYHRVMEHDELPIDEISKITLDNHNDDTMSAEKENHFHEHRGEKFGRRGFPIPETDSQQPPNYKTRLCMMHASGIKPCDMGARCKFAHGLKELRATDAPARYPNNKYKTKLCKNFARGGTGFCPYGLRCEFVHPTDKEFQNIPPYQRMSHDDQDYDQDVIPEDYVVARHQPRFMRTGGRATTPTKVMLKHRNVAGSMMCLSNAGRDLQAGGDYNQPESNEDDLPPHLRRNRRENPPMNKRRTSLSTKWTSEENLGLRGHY
m5-HT2A agonist – mouse HTR2A agonism via beta-arrestin recruitment; activation, % at 7.6 µM; 0.66% of 360,000 active; CHO-K1 mHTR2A beta-arrestin complementation, luminescence; percent of 30 µM serotonin response;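 active = activation above a run cutoff, the mean activation of all tested compounds plus 3 SD, cut at about 14% in these data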;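 note: 0% = plate median of compound wells and 100% = 30 µM serotonin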
VLA-4 inh – inhibition in a human VLA-4 binding assay; VLA-4 expressing cells, ligand binding flow cytometry; inhibition, % (about 7 µM as worked out from the volumes in the protocol); 0.2% of 330,000 active; AID 2557; in the data active = inhibition above about 50%
VLA-4 allo CP – human VLA-4 allosteric modulation in cherry picked compounds. shares compounds with VLA-4 inh. U937 cells, HUTS-21 LIBS mAb binding, flow cytometry; LDV ligand present at threefold Kd. inhibition, % at 6.7 µM. 2% of 1,300 active. AID 2813; in the data active = inhibition above about 40%;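 note: 0% = ligand without compound and 100% = no ligand background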
* hit, by the source's call; i = inactive; ? = inconclusive; . = no result given; ! = a repeat was not active.

SMILES | Exocytosis inh | GASC-1 inh | V-ATPase pH | MEX-5 binding | m5-HT2A agonist | VLA-4 inh | VLA-4 allo CP
COc1cccc(C(C(=O)NC2CCCCC2)N(C(=O)Cc2cccs2)c2ccc(-n3cnnn3)c(OC)c2)c1 (centres undefined) | -5.1 | -0.9 | -0.9 | 0.0 | -2.1 | 54.0* | -3.5
Nc1ccc(S(=O)(=O)NC(Cc2ccccc2)C(=O)O)cc1 (centres undefined) | 7.2 | -4.8 | -2.2 | -4.8 | 0.1 | 16.0 | .
CC(=O)Nc1ccc(S(=O)(=O)N(C)CC(=O)OCC(=O)Nc2cc(C)on2)cc1 | 4.5 | 2.9 | -3.8 | . | -0.8 | 22.0 | .
CCC(C)C(NC(=O)C(N)CC(C)C)C(=O)NC(CCC(=O)OCc1ccccc1)C(N)=O (centres undefined) | 6.9 | 8.0 | 1.5 | -2.1 | -0.3 | 54.0* | 5.3
O=C(CSc1ccc(Br)cc1)NC1CCCCCC1 | -0.3 | 15.4 | -1.9 | . | 1.1 | -1.8 | .
Cc1noc(C)c1S(=O)(=O)N(CC(=O)NCc1ccccc1)c1ccc(C(C)C)cc1 | -1.2 | 7.0 | 1.3 | -2.8 | 8.2 | 0.7 | .
O=C(c1ccco1)N1CCN(C(=O)c2cc(-c3ccccn3)nc3ccc(Cl)cc23)CC1 | 0.0 | 13.9 | -3.2 | -12.3 | 5.0 | -8.5 | -9.5
Cc1ccc(O)c([C@H](CCN(C(C)C)C(C)C)c2ccccc2)c1 | -1.6 | -35.7 | -1.3 | 1.0 | -3.3 | 53.3*! | -9.5
CC(C(=O)O)C(=O)O | -1.2 | . | -1.3 | . | -4.7 | -4.0 | .
Cc1nn(CCOc2cccc(Cl)c2)c(C)c1[N+](=O)[O-] | -3.2 | -4.1 | -0.5 | 1.0 | 3.1 | 15.9 | .
C=Cc1ccc(Cn2nc(-c3ccc(C)cc3)ccc2=O)cc1 | -10.1 | 4.3 | 0.6 | 2.0 | 0.1 | 1.7 | .
COc1ccc(S(=O)(=O)N(C)CC(=O)N2CCOCC2)cc1 | 4.5 | -0.3 | 0.5 | -0.3 | -0.5 | 2.4 | .
CSc1nc2ccc(NC(=O)NC(=O)c3c(F)cccc3F)cc2s1 | 7.1 | -2.3 | -1.0 | 0.1 | -1.0 | -1.9 | .
O=C(/C=C/c1ccccc1Cl)NCCCn1ccnc1 | -8.4 | 0.4 | -1.2 | 2.2 | -4.3 | 8.2 | .
CNc1nc(C)nc(-n2nc(C)cc2C)n1 | 1.5 | -3.4 | -1.8 | 0.7 | 2.9 | -7.4 | -0.8
COc1ccc([C@H]2C(C(=O)O)=C[C@@H](CC3CCCC3)N2S(=O)(=O)c2ccc(C)cc2)cc1OC | -6.0 | . | 1.4 | . | 0.1 | -2.5 | 12.8
COc1cccc(-c2sc3ccc(OC)cc3c2-c2ccc(OCCN3CCCC3)cc2)c1 | 26.8 | . | 3.0 | . | -4.5 | . | 11.8
CCOC(=O)c1c(C)[nH]c(C(=O)OCC(=O)Nc2cccnc2Cl)c1C | -4.3 | 6.7 | 1.7 | -1.5 | -2.9 | 2.5 | .
Cc1cccn2c(=O)c3cc(C(=O)NCC4CCCO4)c(=N)n(CCc4ccccc4)c3nc12 (centres undefined) | 13.2 | 13.6 | -69.3 | ? | 1.3 | -2.0 | .
CCOC(=O)c1[nH]c(C)c(C(=O)Nc2cc(OC)ccc2OC)c1C | 1.7 | 13.4 | -3.4 | 0.0 | 0.3 | 13.1 | .
COc1ccc(C(=O)Nc2cnc3ccccn3c2=O)cc1 | -2.7 | 1.2 | -0.8 | 0.7 | 2.0 | 2.5 | .
O=C1CC2(CCN(C(=O)c3cccc([N+](=O)[O-])c3)CC2)Oc2ccccc21 | -2.6 | -2.7 | -1.5 | -4.1 | 3.4 | -2.0 | .
Cc1ccc(S(=O)(=O)N2[C@@H](c3ccc(Cl)cc3)C(C(=O)O)=C[C@H]2C(C)(C)C)cc1 | 0.2 | 2.5 | 0.3 | . | 9.0 | -2.5 | .
COc1cccc(-c2sc3ccccc3c2-c2ccc(OCCN3CCCC3)cc2)c1 | 1.2 | -3.8 | 4.2 | . | -13.7 | 63.8* | 38.1
CCOC(=O)N1CCC(N2C(=O)c3ccccc3C2Nc2ccccc2C)CC1 (centres undefined) | -4.2 | 20.8 | -2.6 | -0.6 | -4.4 | 7.2 | .
SMILES | Exocytosis inh | GASC-1 inh | V-ATPase pH | MEX-5 binding | m5-HT2A agonist | VLA-4 inh | VLA-4 allo CP
C[C@@H](O)CC(=O)O | -1.2 | . | -0.9 | . | -3.4 | 46.0 | .
CCOc1ccccc1Nc1cc(C)nc2ccccc12 | 16.0 | . | 2.1 | . | -5.3 | . | .
COc1ccc(OC)c(-c2cc(C(=O)N3CCN(c4ncccn4)CC3)c3ccccc3n2)c1 | 4.9 | 5.3 | 3.9 | -8.1 | 2.3 | 94.8* | -0.9
Cc1cccc(-n2c(C)nc3cc(C(=O)NCCN4CCOCC4)ccc32)c1 | -1.8 | . | . | . | -1.9 | . | .
CCOc1ccccc1OCC(=O)Nc1cccc(S(=O)(=O)NC2=NCCCCC2)c1 | 0.7 | 5.0 | -1.6 | . | -10.3 | 3.2 | .
O=C(/C=C/c1ccccc1[N+](=O)[O-])OCC(=O)c1ccccc1 | -0.5 | . | -1.7 | 4.4 | -5.0 | 3.8 | .
O=C(NCC(=O)N1CCN(c2cccc(Cl)c2)CC1)c1ccc(Br)o1 | 0.3 | 3.6 | -1.7 | 2.9 | 3.2 | 10.4 | .
COc1cccc(N(CC(=O)NC2CCCCC2)C(=O)CCC(=O)Nc2nc(C)cs2)c1 | -12.8 | -3.6 | 0.8 | -1.0 | -0.1 | -7.7 | .
C#CCNC(=O)C[C@@H]1C[C@@]2(C(=O)OC)CCCCC=C2N(CCCCCCCC)C1=O | -0.4 | . | . | . | 2.4 | . | .
O=C(CSc1nnc(-c2ccc(Cl)cc2)n1Cc1ccco1)NCc1ccc2c(c1)OCO2 | -0.6 | 1.5 | . | 0.2 | -2.7 | 89.4* | 0.0
CN(C)CCCn1c(SCC(=O)N2c3ccccc3Sc3ccccc32)nc2ccccc2c1=O | 32.8 | -4.3 | 5.0 | -0.3 | -1.9 | 52.5* | 0.0
CCOc1ccc(NC(=O)C(=O)NCCN2CCN(C(=O)c3ccc(C)cc3)CC2)cc1 | 1.4 | -1.4 | 2.4 | -0.7 | -7.8 | 12.3 | .
Cc1cc(C)nc(NC(=O)c2cccc(Cl)c2)n1 | -2.5 | -30.5 | 5.2 | -0.8 | -6.0 | 52.6* | -2.1
COc1cccc(-c2sc3ccccc3c2-c2ccc(OCCN3CCCCC3)cc2)c1 | -2.5 | 1.3 | 6.1 | . | -11.5 | 44.6 | 19.7
COc1ccc2c(-c3ccc(OCCN4CCCCC4)cc3)c(-c3ccccc3OC)sc2c1 | 66.1* | . | 0.0 | . | -4.9 | . | 0.0
CC(=O)c1c(C)[nH]c(C(=O)CSc2nnc(C3CCCCC3)n2N)c1C | -0.6 | 8.4 | -1.9 | 0.5 | 0.4 | 51.9* | 4.4
O=S(=O)(c1cccs1)N1CCC(CO)(Cc2ccc(Cl)cc2)CC1 | 12.2 | -18.3 | -1.9 | 0.9 | 5.5 | -3.6 | .
O=C(Nc1cccc(Cl)c1)Nc1ccccc1C(=O)O | 2.7 | 0.0 | 0.5 | 2.1 | -3.5 | 7.5 | -6.2
CC1(C(=O)NS(=O)(=O)c2ccccc2Cl)CCN1C(=O)CCc1cccs1 (centres undefined) | -5.6 | . | . | . | 1.0 | . | .
O=c1cc(O)cc2n1CCC2 | 3.6 | . | . | . | -0.1 | . | .
CCOC(=O)/C(C#N)=C\N(C)C | -1.1 | 0.6 | -6.7 | 1.1 | 7.6 | 7.5 | .
